Results on 56 compounds are retold here after PubChem BioAssay AID596 (National Center for Advancing Translational Sciences (NCATS), 2007).

The whole screen tested about 71,000 compounds, of which about 1,400 (2%) were called active. Inconclusive results (about 3%) are left out. The sample as a whole holds a higher share of actives than the screen did. Unmarked numbers belong to inactive results. Calls follow the shape of the dose curve; as a rule, active = well fitted curve in the direction sought with a large enough effect; inconclusive = small, poorly fitted or top-dose-only effect; inactive = no such curve, though single readings can be large or run the other way.
% is scaled to controls: 0 for no effect and ±100 for the full control effect; potency is read from the fitted curve at half-maximal effect.

This experiment deals with Microtubule-associated protein tau (Homo sapiens) (UniProt P10636). Kind of experiment: qHTS Assay for Tau Filament Binding.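 Also: actives lower thioflavin S fluorescence by blocking filaments or displacing dye.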 As to conditions: recombinant tau filaments, thioflavin S fluorescence, 15 h, filaments grown with octadecylsulfate alongside compound; series mostly up to 57.1 µM; activity change, negative = inhibition: at the top concentration. The gist of the method: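 Recombinant tau protein (human, 1 uM final) plus 30 uM ODS in HEPES pH 7.4 with NaCl, DTT and thioflavine S. Compound present from the start; fluorescence at 510 nm after 15 h, 37 C.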
Chain of Microtubule-associated protein tau (Homo sapiens) (P10636 whole entry, looked up): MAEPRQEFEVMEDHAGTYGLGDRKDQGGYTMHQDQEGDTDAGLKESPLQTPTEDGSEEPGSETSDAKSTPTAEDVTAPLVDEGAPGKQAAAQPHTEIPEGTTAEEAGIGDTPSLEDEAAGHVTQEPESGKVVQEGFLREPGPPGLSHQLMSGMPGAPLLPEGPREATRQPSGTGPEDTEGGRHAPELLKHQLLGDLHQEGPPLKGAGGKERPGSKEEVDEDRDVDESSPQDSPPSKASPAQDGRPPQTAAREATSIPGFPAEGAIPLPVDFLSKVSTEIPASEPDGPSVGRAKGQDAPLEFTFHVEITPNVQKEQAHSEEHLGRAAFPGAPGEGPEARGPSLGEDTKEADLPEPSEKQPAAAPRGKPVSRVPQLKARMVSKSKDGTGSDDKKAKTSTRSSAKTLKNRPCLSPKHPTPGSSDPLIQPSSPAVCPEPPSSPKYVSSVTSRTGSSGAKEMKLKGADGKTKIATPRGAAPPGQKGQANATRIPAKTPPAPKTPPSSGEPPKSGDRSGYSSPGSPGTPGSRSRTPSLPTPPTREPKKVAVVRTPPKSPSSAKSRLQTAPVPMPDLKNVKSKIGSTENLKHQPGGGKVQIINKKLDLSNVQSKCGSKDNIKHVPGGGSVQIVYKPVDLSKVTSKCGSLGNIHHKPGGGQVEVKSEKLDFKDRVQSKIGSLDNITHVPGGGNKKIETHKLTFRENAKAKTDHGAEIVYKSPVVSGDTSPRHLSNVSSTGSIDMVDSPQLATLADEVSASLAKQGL
Turning to `CCOc1ccc(NC(=O)CCS(=O)(=O)c2cccc3nsnc23)cc1`, the “activity change, negative = inhibition” value is -9.9%.
With `Cc1ccccc1C(=O)O`, the “activity change, negative = inhibition” value is 1%.
As for `COc1ccc(Cc2nnc(NC(=O)Cc3cccs3)s2)cc1`, the Potency was 25.1 µM (active).
Turning to `c1ccc(CSc2nnc(-c3ccco3)n2Cc2ccccc2)cc1`, the “activity change, negative = inhibition” value was 6.8%.
Same read-out and setting: in the case of `C=C(C)C1CC=C(C)C(O)C1` (stereo unspecified) it was 3.7%.
The same measure, in the same setting: in the case of `Cc1cc(=O)oc(C)c1C(=O)Nc1cnc2ccccc2c1` it was 288%.
Turning to `CCS(=O)(=O)N(C)[C@@H]1c2cc(C#N)ccc2OC(C)(C)[C@H]1O`, the Potency is 39.8 µM (active).
For the compound `CC(=O)OCCC(C)C`, the “activity change, negative = inhibition” value was -0.1%.
The same measure, in the same setting: in the case of `CCc1ccc(CCC(=O)Nc2ccc(S(N)(=O)=O)cc2)o1` it was -6.1%.
The same measure, in the same setting: in the case of `CCC1(C)Cc2c(sc3nc4n(c(=O)c23)CCCS4)CO1` (stereo unspecified) it was -15.1%.
For the compound `CCCCn1c(SCC(=O)NCC2CCCO2)nc2ccc(N3CCOCC3)cc2c1=O` (stereo unspecified), the Potency was 15.8 µM (active).
Regarding `O=c1c2ccccc2oc2nc(C3CCCCC3)n(Cc3ccco3)c(=O)c12`, the “activity change, negative = inhibition” value is -13.1%.
Regarding `O=C1NC(=O)[C@@](Cc2ccccc2)(c2cccnc2)N1`, the activity change, negative = inhibition is -0.4% [at 11.4 µM].
Still for that read-out and setting: in the case of `COC(=O)Nc1ncc(CN2C(=O)c3ccccc3C2=O)s1` it was 1.9%.
As for `COC(=O)c1[nH]c2ccccc2c1NS(=O)(=O)c1ccc(OC)cc1OC`, the “activity change, negative = inhibition” value was 0.1%.
In the case of `O=[n+]1c2c(n([O-])c3cc(Br)ccc31)CCC2`, the Potency is 25.1 µM (active).
For `CC(=O)OCC(COC(C)=O)OC(C)=O`, the “activity change, negative = inhibition” value was -6.1%.
For `O=C(CSc1nnc(-c2cccnc2)n1Cc1ccco1)c1ccc(Cl)cc1`, the “activity change, negative = inhibition” value was 1.3%.
For the compound `Cc1nc2c(c(=O)n1Cc1ccco1)c1nc3ccccc3nc1n2Cc1ccccc1`, the Potency is 15.8 µM (active).
Take `CCCC[C@H]1C(=O)N(c2ccccc2)N(c2ccc(O)cc2)C1=O`: the activity change, negative = inhibition is -14.5% [at 25.6 µM].
Same read-out and setting: in the case of `Cc1cccc(NC(=O)CSC(N)=O)c1C` it was 3.4%.
`COc1ccc(F)cc1S(=O)(=O)Nc1ccc2c(c1)OCO2`: the “activity change, negative = inhibition” value was -5.1%.
Same read-out and setting: in the case of `COc1ccc(-c2n[nH]c(C)c2-c2ccc(OC)c(OC)c2)c(O)c1` it was 1.1%.
`COc1ccccc1NC(=O)C1=C(C)NC2=C(C(=O)CCC2)C1c1ccc(C)o1` (stereo unspecified): the “activity change, negative = inhibition” value was 0.5%.
Same read-out and setting: in the case of `COC(=O)[C@H]1C[C@@H]1[C@H](NC(=O)Oc1ccc(F)cc1)c1ccccc1` it was -3.2%; in that of `CCCCCCN(C(=O)CCCCCN1C(=O)NC(c2ccc(C(F)(F)F)cc2)C(C(=O)OCc2ccccc2)=C1C)C(C(=O)NCCCC)c1ccc(OCC(=O)OC)c(C(=O)OC)c1` (stereo unspecified), 72.4%; in that of `COCCNc1cc(-c2c(C)noc2C)ncn1`, -2.4%.
Still for that read-out and setting: in the case of `Nc1cc(=O)nc(SCc2ccccc2)n1Cc1ccco1` it was -10.8%; in that of `COc1ccc(NC(=O)c2ccc(OC)cc2)cc1`, 8.2%.
For the compound `CCC(C)(C)n1nnnc1C(c1ccccc1OC)N1CCSCC1` (stereo unspecified), the “activity change, negative = inhibition” value is -8.9%.
As to `CCOC(=O)Cn1c2c(c(-c3ccccc3OC)cc1=O)CCCC2`, the “activity change, negative = inhibition” value was 0.5%.
With `COc1ccccc1-c1nc(NCc2cccs2)c2ccccc2n1`, the Potency is 2.51 µM (active).
For the compound `CC(C)[C@H](CO)Nc1nc(Nc2cc(N)cc(Cl)c2)c2ncn(C(C)C)c2n1`, the Potency is 31.6 µM (active).
Consider `COC(=O)c1ccc2c(=O)n(CC3CCCO3)c(=S)[nH]c2c1` (stereo unspecified), for which the “activity change, negative = inhibition” value was 6.1%.
Regarding `Cc1nn2c(c1-c1ccccc1)N=C(c1ccco1)CC2c1ccccc1` (stereo unspecified), the Potency is 10 µM (active).
For `CC(=O)CC(C)C`, the “activity change, negative = inhibition” value was -8.5%.
As to `CCn1c(=N)c(C(=O)NCCCOC)cc2c(=O)n3cccc(C)c3nc21`, the “activity change, negative = inhibition” value was -2.4%.
Same read-out and setting: in the case of `CC(C)Nc1nc(N(c2ccccc2)c2ccccc2)nc(-n2ccnc2)n1` it was 5%.
The same measure, in the same setting: in the case of `Cn1cccc1C(=O)N1CCC2(CC1)CN(c1cccc(-c3ccccc3)c1)C2` it was -8.2%.
Take `COc1ccc(N2C(=O)c3cccc4cccc(c34)C2=O)nn1`: the “activity change, negative = inhibition” value is 9.7%.
With `c1ccc(-c2cc(-c3nnc4sc(-c5ccccn5)nn34)[nH]n2)cc1`, the Potency was 1 µM (active).
In the case of `Cc1noc(C)c1-c1cc(NCc2cccnc2)ncn1`, the “activity change, negative = inhibition” value was 5.5%.
The same measure, in the same setting: in the case of `CCOC(=O)c1ccn(-c2nc(-c3ccco3)cc(C(F)(F)F)n2)n1` it was -22.9%; in that of `CCn1c(COc2cccc(OC)c2)nnc1SCC(=O)N1CCOCC1`, 3%.
Still for that read-out and setting: in the case of `O=c1c(CCc2ccccc2)nc2cncnc2n1C1CC1` it was -4.1%.
Take `COC(=O)C1=C(C)NC(=O)NC1/C=C/c1ccccc1` (stereo unspecified): the “activity change, negative = inhibition” value was 11.1%.
Regarding `CN1CCN(c2ccc(NC(=O)COc3ccc(Cl)cc3Cl)cc2)CC1`, the “activity change, negative = inhibition” value is 3.5%.
The same measure, in the same setting: in the case of `CCCC(=O)Nc1c(O)c2ccccc2[nH]c1=O` it was 0.1%.
Same read-out and setting: in the case of `Cc1ccccc1NC(=O)c1ccccc1` it was 0.4%; in that of `Cc1cc(C)cc(N)c1`, 11.7%; in that of `c1cnn(-c2cc(N3CCOCC3)ncn2)c1`, -1.2%.
In the case of `CCOc1ccc(-c2cn(S(=O)(=O)c3cccc4nsnc34)nc2N)cc1`, the Potency is 25.1 µM (active).
For the compound `O=C(CSc1nnc(Cc2ccccc2)n1-c1ccccc1)N1CCOCC1`, the “activity change, negative = inhibition” value was -4%.
For `O=C(C(Cc1ccccc1)n1cccc1)N1CCN(C2CCCCC2)CC1` (stereo unspecified), the “activity change, negative = inhibition” value was -11.5%.
For `CCOC(=O)CSc1nnc(NC(=O)c2cccc(S(=O)(=O)N3CCCCC3)c2)s1`, the “activity change, negative = inhibition” value is 5.8%.
As for `COC(=O)C1=C(C)NC2=C(C(=O)c3ccccc32)C1c1ccc(-c2ccc(C(=O)O)cc2)o1` (stereo unspecified), the Potency is 25.1 µM (active).
